Records with an inconclusive call do not appear. Where a call stands in place of a potency, no number is given. A number with no mark means an inactive call. The source made the active and inactive calls. The call rests on the fitted dose curve; in most records, active means well fitted curve in the direction sought with a large enough effect in the repeat runs; inconclusive means weak or mixed curves; inactive means no such curve, though single readings can be large; an effect the other way counts as inactive or inconclusive.
Assay: A CellTox Green Cytotoxicity Assay to monitor cytotoxicity in HEK293 cells - 8 hour (AID 1224884); further: nearly all actives have a fitted effect of over 35% in size; further: potency means the concentration at half of the fitted maximal effect
Conditions: CellTox Green fluorescence; series mostly up to 76.8 µM
In short: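 Each value comes from one timepoint of a single continuous run in which HEK293 cells with CellTox Green were exposed to compound for up to 40 h at 37 C, dye fluorescence rising with cell death.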

| SMILES | Potency | cytotoxicity increase |
| --- | --- | --- |
| O=C(CCNNC(=O)c1ccncc1)NCc1ccccc1 | inactive |  |
| CCCN1C[C@H](CSC)C[C@@H]2c3cccc4[nH]cc(c34)C[C@H]21 | inactive |  |
| CC(C)NCC(O)COc1ccc(COCCOC(C)C)cc1 (centres undefined) | inactive |  |
| O=C(O)c1cc(Br)c(O)c(Br)c1 | inactive |  |
| C[Si](C)=O |  | 1.88% [at 6.97 µM] |
| Oc1ccccc1-c1nnco1 | inactive |  |
| O=C1c2ccccc2C(=O)C1c1ccccc1 | inactive |  |
| CC(=O)N[C@@H](CCC(=O)O)C(=O)O | inactive |  |
| Cc1cccc(C)c1NC(=O)c1ccccc1C(=O)O | inactive |  |
| Oc1cn2c(n1)Nc1ccc(Cl)c(Cl)c1C2 |  | 1.16% [at 15.8 µM] |
| c1ccc2c(c1)ccc1c3ccccc3ccc21 | inactive |  |
| C=C(C)C(=O)OCCOP(=O)(O)OCCOC(=O)C(=C)C | inactive |  |
| CC(C)CCCC(C)(C)O | inactive |  |
| CCCCCCCCSCC | inactive |  |
| CCOc1cc(NC(C)=O)ccc1C(=O)OC | inactive |  |
| COc1cc2c(cc1OC)[C@@H]1CC(=O)[C@@H](CC(C)C)CN1CC2 | inactive |  |
| COC(=O)c1ccccc1C(=O)c1ccc(OCCN2CCCCC2)cc1 | inactive |  |
| COc1cc(C(=S)N2CCOCC2)cc(OC)c1OC | inactive |  |
| CC(N)C(=O)OC(C)(C)Cc1ccc(Cl)cc1 (centres undefined) | inactive |  |

| SMILES | Potency | cytotoxicity increase |
| --- | --- | --- |
| CCCCCCCCCCCCCC | inactive |  |
| CCCCCCN | inactive |  |
| CN(C)c1ccc(C=O)cc1 | inactive |  |
| O=S(=O)(O)c1cc(O)c2ccc(Nc3ccccc3)cc2c1 | inactive |  |
| CCCCOCCOC(=O)COc1nc(Cl)c(Cl)cc1Cl | 38.9 µM (active) |  |
| CN(CCOc1ccc(NS(C)(=O)=O)cc1)CCc1ccc(NS(C)(=O)=O)cc1 | inactive |  |
| C=COCCOCCOCCOC=C | inactive |  |
| O=C(CCN1CCN(CCO)CC1)N1c2ccccc2Sc2ccc(C(F)(F)F)cc21 | inactive |  |
| Cc1cccc2nccnc12 | inactive |  |
| CC(C)CC(C)CC(C)CC(C)COC(=O)c1ccccc1C(=O)OCC(C)CC(C)CC(C)CC(C)C (centres undefined) | inactive |  |
| C=CC(OCC)OCC | inactive |  |
| CC(=O)CCCCn1c(=O)c2c(ncn2C)n(C)c1=O | inactive |  |
| Cc1ccc2c(c1)OCC(=O)CO2 | inactive |  |
| CC1(C)S[C@@H]2[C@H](N=CN3CCCCCC3)C(=O)N2[C@H]1C(=O)O | inactive |  |
| O=C(OCC1(COC(=O)c2cccnc2)CCCC(COC(=O)c2cccnc2)(COC(=O)c2cccnc2)C1O)c1cccnc1 | inactive |  |
| Cc1ccccc1N=O | inactive |  |
| Cc1ccccc1OCC(O)CO (centres undefined) | inactive |  |
| O=C(O)c1ccc(Cl)cc1Cl | inactive |  |

Assay: qHTS RealTime-Glo MT Cell Viability Assay in HepG2 cells - 16 hour (AID 1224885); further: nearly all actives have a fitted effect of over 50% in size
Conditions: RealTime-Glo luminescence; series mostly up to 76.8 µM
In short: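 Tox21 10K library screened in qHTS format on HepG2 cells carrying RealTime-Glo reagents. Compounds were added after a 5 h preincubation, and the luminescent signal from continuous culture was measured repeatedly during 40 h treatment.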

| SMILES | outcome | activity change, negative = cytotoxic |
| --- | --- | --- |
| O=C(CCNNC(=O)c1ccncc1)NCc1ccccc1 | inactive |  |
| CCCN1C[C@H](CSC)C[C@@H]2c3cccc4[nH]cc(c34)C[C@H]21 | inactive |  |
| CC(C)NCC(O)COc1ccc(COCCOC(C)C)cc1 (centres undefined) | inactive |  |
| O=C(O)c1cc(Br)c(O)c(Br)c1 | inactive |  |
| C[Si](C)=O |  | 0.315% [at 6.97 µM] |
| Oc1ccccc1-c1nnco1 | inactive |  |
| O=C1c2ccccc2C(=O)C1c1ccccc1 | inactive |  |
| CC(=O)N[C@@H](CCC(=O)O)C(=O)O | inactive |  |
| Cc1cccc(C)c1NC(=O)c1ccccc1C(=O)O | inactive |  |
| Oc1cn2c(n1)Nc1ccc(Cl)c(Cl)c1C2 |  | 1.52% [at 15.8 µM] |
| c1ccc2c(c1)ccc1c3ccccc3ccc21 | inactive |  |
| C=C(C)C(=O)OCCOP(=O)(O)OCCOC(=O)C(=C)C | inactive |  |
| CC(C)CCCC(C)(C)O | inactive |  |
| CCCCCCCCSCC | inactive |  |
| CCOc1cc(NC(C)=O)ccc1C(=O)OC | inactive |  |
| COc1cc2c(cc1OC)[C@@H]1CC(=O)[C@@H](CC(C)C)CN1CC2 | inactive |  |
| COC(=O)c1ccccc1C(=O)c1ccc(OCCN2CCCCC2)cc1 | inactive |  |
| COc1cc(C(=S)N2CCOCC2)cc(OC)c1OC | inactive |  |
| CC(N)C(=O)OC(C)(C)Cc1ccc(Cl)cc1 (centres undefined) | inactive |  |

| SMILES | outcome | activity change, negative = cytotoxic |
| --- | --- | --- |
| CCCCCCCCCCCCCC | inactive |  |
| CCCCCCN | inactive |  |
| CN(C)c1ccc(C=O)cc1 | inactive |  |
| O=S(=O)(O)c1cc(O)c2ccc(Nc3ccccc3)cc2c1 | inactive |  |
| CCCCOCCOC(=O)COc1nc(Cl)c(Cl)cc1Cl | inactive |  |
| CN(CCOc1ccc(NS(C)(=O)=O)cc1)CCc1ccc(NS(C)(=O)=O)cc1 | inactive |  |
| C=COCCOCCOCCOC=C | inactive |  |
| O=C(CCN1CCN(CCO)CC1)N1c2ccccc2Sc2ccc(C(F)(F)F)cc21 | inactive |  |
| Cc1cccc2nccnc12 | inactive |  |
| CC(C)CC(C)CC(C)CC(C)COC(=O)c1ccccc1C(=O)OCC(C)CC(C)CC(C)CC(C)C (centres undefined) | inactive |  |
| C=CC(OCC)OCC | inactive |  |
| CC(=O)CCCCn1c(=O)c2c(ncn2C)n(C)c1=O | inactive |  |
| Cc1ccc2c(c1)OCC(=O)CO2 | inactive |  |
| CC1(C)S[C@@H]2[C@H](N=CN3CCCCCC3)C(=O)N2[C@H]1C(=O)O | inactive |  |
| O=C(OCC1(COC(=O)c2cccnc2)CCCC(COC(=O)c2cccnc2)(COC(=O)c2cccnc2)C1O)c1cccnc1 | inactive |  |
| Cc1ccccc1N=O | inactive |  |
| Cc1ccccc1OCC(O)CO (centres undefined) | inactive |  |
| O=C(O)c1ccc(Cl)cc1Cl | inactive |  |

Source: PubChem BioAssay (Tox21)
